# Screening data (PubChem BioAssay)
# G9a block = inhibitors of human histone lysine methyltransferase G9a; Potency, µM (titrated, usually from 102 µM), without a hit: top-dose activity, negative = inhibition, hits mostly inhibitors; AID 504332; Q96KQ7; 350,000 tested, 8.8% active; G9a H3K9 monomethylation, AlphaScreen, 2 h; further: on the % scale 0 is the no-effect control and ±100 the full control effect; nearly all actives have a fitted effect of over 75% in size
# Target sequence (Q96KQ7 913-1193 limits assumed): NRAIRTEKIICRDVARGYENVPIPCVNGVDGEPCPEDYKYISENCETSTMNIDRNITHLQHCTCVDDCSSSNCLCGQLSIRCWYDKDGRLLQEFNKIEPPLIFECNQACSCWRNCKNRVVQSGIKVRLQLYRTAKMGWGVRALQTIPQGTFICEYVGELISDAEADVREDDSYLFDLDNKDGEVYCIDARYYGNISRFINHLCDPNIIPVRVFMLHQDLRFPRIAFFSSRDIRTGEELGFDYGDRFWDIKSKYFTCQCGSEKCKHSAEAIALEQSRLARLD
#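 Quantitative HTS format: methyltransferase activity on a biotin-tagged H3K9 peptide is measured by AlphaScreen, using a rabbit anti-monomethyl-H3K9 antibody with streptavidin donor and anti-IgG acceptor beads. Final levels are 20 nM enzyme, 500 nM peptide, 20 uM SAM; 2 h RT.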
# PLK1 PBD block = inhibitors of human PLK1 polo-box domain binding; Plk1 PBD binding of FITC phosphopeptide, fluorescence polarization; Potency, µM, for the others: max response, negative = inhibition, most hits filed as inhibitors; 360,000 tested, 2.8% active; AID 720504; further: series mostly up to about 57 µM; on the % scale 0 is the no-effect control and ±100 the full control effect; nearly all actives have a fitted effect of over 65% in size
# JMJD2A Tudor inh = blocks the human JMJD2A Tudor domain; AlphaScreen JMJD2A-Tudor / H3K4me3 peptide binding; 390,000 tested, 4.4% active; Potency, µM (doses to about 114 µM), without a hit: top-dose activity change, negative = inhibition, hits mostly inhibitors; AID 504339; further: on the % scale 0 is the no-effect control and ±100 the full control effect; nearly all actives have a fitted effect of over 50% in size
# BAZ2B block = inhibitors of human BAZ2B bromodomain | Q9UIF8 | AlphaScreen BAZ2B-H3K14Ac peptide displacement | Potency, µM (highest dose often 114 µM), for the others: top-dose activity change, negative = inhibition, actives largely listed as inhibitors | 360,000 tested, 4.4% active; further: on the % scale 0 is the no-effect control and ±100 the full control effect; nearly all actives have a fitted effect of over 60% in size
#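 BAZ2B (50 nM) with biotin-H3(5-23)K14Ac peptide (50 nM) in PBS pH 7.4, 0.01% Tween-20, preformed 30 min, then compound 30 min at room temperature; top concentration 110uM. AlphaScreen streptavidin donor/nickel chelate acceptor beads (10 ug/mL final), 20 min dark, signal read.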
# HP1b chromo inh = blocks HP1-beta chromodomain binding to methylated histone tails. P83916. AlphaScreen HP1-beta / biotin-H3K9me3 peptide binding. Potency, µM (highest dose often 114 µM), without a hit: top-dose activity change, negative = inhibition, hits mostly inhibitors. 390,000 tested, 0.56% active. AID 540317; further: nearly all actives have a fitted effect of over 70% in size
# Target sequence (P83916 whole entry, looked up): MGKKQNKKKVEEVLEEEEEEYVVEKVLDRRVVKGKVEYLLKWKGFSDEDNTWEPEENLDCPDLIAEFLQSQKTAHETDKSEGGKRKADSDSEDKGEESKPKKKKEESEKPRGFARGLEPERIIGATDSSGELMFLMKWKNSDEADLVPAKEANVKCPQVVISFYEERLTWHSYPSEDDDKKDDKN
#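 HP1-beta protein (50 nM final) preincubated 30 min at room temperature with biotinylated H3(1-18)K9me3 peptide (50 nM) in PBS pH 7.4, 0.01% Tween-20, then compound added for 30 min. AlphaScreen streptavidin donor/nickel chelate acceptor beads (10 ug/mL final), 30 min dark, luminescence read.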
# Sfp inh = Sfp phosphopantetheinyl transferase inhibition | Biochemical Sfp PPTase activity, qHTS | 310,000 tested, 3.5% active | Potency, µM, without a hit: largest response in the series, negative = inhibition, usual class: inhibitors;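 further: the enzyme is Sfp with the accession as filed and its product quenches rhodamine fluorescence; 0% = enzyme reaction without inhibitor and -100% = no enzyme wells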
#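 Buffer: 50 mM Hepes-Na pH 7.6, 10 mM MgCl2, 0.01% Nonidet P-40, 0.01% BSA. Enzyme 15 nM, pre-exposed to compound 15 min; substrates then added and fluorescence change tracked over 30 min.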
# * marks the source's active call; other numbers are inactive results; ? = inconclusive; . = no result given; ! = not active in a repeat; [ ] = remark or other dose. Hits are enriched below; roughly 12% of the tested compounds scored in any of these assays. The call rests on the fitted dose curve; in most records, active means well fitted curve in the direction sought with a large enough effect; inconclusive means small, poorly fitted or top-dose-only effect, or another doubt; inactive means no such curve, though single readings can be large; an effect the other way counts as inactive or inconclusive. Potency means the concentration at half of the fitted maximal effect.
SMILES,G9a block,PLK1 PBD block,JMJD2A Tudor inh,BAZ2B block,HP1b chromo inh,Sfp inh
CCOc1cc(/C=N/n2c(COc3ccccc3)n[nH]c2=S)ccc1O,4.47µM*,-8.4%,?,-16.7%,24.0%,-11.8%
COc1ccc(/C=C/C(=O)c2ccc(Cl)cc2)c(OC)c1,59.9%,-1.3%,11.1%,27.8%,83.4%,-16.2%
C[n+]1nc(Nc2ccccc2)sc1-c1ccc(O)cc1,?,-5.4%,-22.8%,-1.0%,48.7%,9.8%
CN(C(=O)CC1C(=O)NCCN1Cc1ccc(F)c(F)c1)C1CCCCC1 (centres undefined),44.7µM*,-4.6%,-8.1%,-15.0%,17.9%,3.0%
Nn1cc(-c2ccccc2)nc1SCC(=O)NC1CCS(=O)(=O)C1 (centres undefined),-38.7%[59 µM],-7.9%,-13.7%,-24.7%,47.5%,4.3%
C=CCOc1ccc(C(=O)Nc2ccccc2C(=O)NCc2cccnc2)cc1,70.8µM*,2.0%,-18.6%,-11.6%,8.0%,-7.0%
Cc1ccc(N2CCN(C(=S)c3ccc(N(C)C)cc3)CC2)cc1,5.01µM*,16.8µM*,31.6µM*,12.6µM*,?,20µM*
O=C1CCCC2=C1C1(CCOCC1)N=C(Nc1nc3ccccc3o1)N2,.,.,-23.4%,.,.,.
O=[N+]([O-])c1cc(-n2cnnn2)ccc1N1CCC(Cc2ccccc2)CC1,4.4%[0.501 µM],-3.7%,10µM*,28.2µM*,-42.1%,-11.7%
Cc1ccc(S(=O)(=O)/N=C2\C=C(Nc3ccc(O)cc3)C(=O)c3ccccc32)cc1,.,-6.3%,5.62µM*,.,12.6µM*,.
O=C(c1ccco1)N1CCN(Cc2nnc(-c3ccccc3)o2)CC1,100.8%,2.4%,-6.8%,-0.7%,13.2%,1.0%
NC1(C(=O)O)C[C@H](C(=O)O)[C@H](C(=O)O)C1 (some centres undefined),25.9%[59 µM],.,.,.,.,50.1µM*!
CC(=O)/C(=N/Nc1ccccc1Cl)Sc1nnc(C(O)c2ccccc2)n1-c1ccccc1 (centres undefined),10µM*,-26.5%,?,-2.6%,21.3%,-11.5%
CC(=O)c1sc(NC(=O)CSC(C)C(=O)Nc2cc(C)on2)nc1-c1ccccc1 (centres undefined),15.6%[0.501 µM],2.7%,-17.8%,10.5%,28.0%,.
COc1ccc(CNC(=O)c2c(C)oc3c2C(=O)c2ccccc2C3=O)cc1,11.2µM*,-7.8%,?,7.94µM*,7.5%,9.6%
CCOC(=O)C1=C(O)/C(=C/c2ccc(OCC(=O)O)c(OCC)c2)SC1=Nc1ccc(C)cc1,44.7µM*,-16.8%,-30.6%,-28.1%,23.7%,-3.3%
CCOc1ccc(/C=N/Nc2ccc(C(F)(F)F)cc2[N+](=O)[O-])cc1O,44.7µM*,-13.3%,-30.4%,?,-30.0%,-5.1%
COc1cc(C(=O)/C=C/c2cccnc2)ccc1O,-44.5%,0.1%,-2.7%,-35.6%,-5.8%,-8.4%
Cc1ccc(S(=O)(=O)N(C)C(C)CCc2ccco2)cc1 (centres undefined),12.3%[12.7 µM],-7.5%,1.7%,6.7%,23.3%,.
Cc1ccccc1/C=C/C1=NCCN1,29.9µM*,-8.3%,20µM*,?,?,.
CN(C)c1cc(Nc2ccc(O)cc2)c([N+](=O)[O-])c2nonc12,-2.2%,?,5.1%[11.4 µM],-18.2%,-2.9%,4.6%
Cc1ccc(CCNC(=O)c2cc3sccc3n2Cc2ccc(C)cc2)cc1,5.8%[59 µM],.,-27.2%,-13.6%,14.0%,.
Cc1ccc(NC(=O)CCCn2c(=O)c3cccn3c3cccnc32)c(C)c1,-7.0%[59 µM],.,-17.9%,-10.6%,21.1%,.
COC(=O)/C(C#N)=C/c1c(N2CCN(c3ccccc3)CC2)nc2c(C)cccn2c1=O,?,-7.7%,?,-38.5%,4.3%,-0.8%
CCOc1ccc(CC(=O)C2=C(N3CCOCC3)CC(C)(C)CC2=O)cc1OCC,25.1µM*,-18.1%,-18.6%,-23.7%,28.0%,-2.3%
O=C(NN=Cc1ccc2c(c1)CCC2)c1cccc([N+](=O)[O-])c1,.,-4.9%,.,.,.,.
Cc1cccc(C)c1Nc1nn2c(=O)c3cc4c(cc3nc2s1)OCO4,0.3%[59 µM],.,-34.5%,-11.9%,-7.5%,.
